PubChem BioAssay (Tox21)
Records with an inconclusive call do not appear. The source holds several records for some structures; these can differ, active in one and inactive in another. The source made the active and inactive calls. Calls come from the whole dose curve; as a rule, active = well fitted curve in the direction sought with a large enough effect in the repeat runs; inconclusive = weak or mixed curves; inactive = no such curve, though single readings can be large; an effect the other way counts as inactive or inconclusive.

Assays:
[1] = target: Cytochrome P450 2C19 (Homo sapiens) (UniProt P33261); assay: Cytochrome P450 Family 2 Subfamily C Member 19 (CYP2C19) small molecule antagonists: luciferase reporter qHTS assay (AID 1671197); details: P450-Glo CYP2C19 enzyme, luciferin luminescence, 1 h; series mostly up to 52.9 µM; note: nearly all actives have a fitted effect of over 65% in size
In short: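 P450-Glo CYP2C19 system: enzyme-substrate mix with compound 10 min at room temperature, then NADPH regeneration solution, 1 h at 37C. Proluciferin-to-luciferin conversion detected by luminescence after 20 min with detection reagent; ketoconazole as positive control.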

[2] = target: Cytochrome P450 2C9 (Homo sapiens) (UniProt P11712); assay: Cytochrome P450 Family 2 Subfamily C Member 9 (CYP2C9) small molecule antagonists: luciferase reporter qHTS assay (AID 1671198); details: P450-Glo CYP2C9 enzyme assay, luciferin luminescence; series mostly up to 53 µM; note: nearly all actives have a fitted effect of over 50% in size
In short: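 Enzyme-substrate mix preincubated with compound 10 min at room temperature; reaction started with NADPH regeneration solution, 1 h 37C. Luminescent luciferin product read after 20 min detection reagent.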

[3] = target: Cytochrome P450 1A2 (Homo sapiens) (UniProt P05177); assay: Cytochrome P450 Family 1 Subfamily A Member 2 (CYP1A2) small molecule antagonists: luciferase reporter qHTS assay (AID 1671199); details: P450-Glo CYP1A2 enzyme, luciferin luminescence, 1 h; series mostly up to 53 µM; note: nearly all actives have a fitted effect of over 50% in size
In short: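 Luminescence from luciferin formed by CYP1A2 from a proluciferin substrate, read 20 min after detection reagent. Compound was pre-incubated 10 min with enzyme-substrate, and reaction started with NADPH regeneration solution for 1 h at room temperature; furafylline control.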

[4] = target: Voltage-gated inwardly rectifying potassium channel KCNH2 (Homo sapiens) (UniProt Q12809); assay: Human Ether-a-go-go-Related Gene (hERG) channel small molecule antagonists: fluorescence cell-based qHTS assay (AID 1671200); details: hERG-U2OS cells, FluxOR thallium flux fluorescence; series mostly up to 76.8 µM; note: nearly all actives have a fitted effect of over 50% in size
In short: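 In this thallium-flux screen, overnight-cultured U2OS cells bearing the channel are dye-loaded in darkness for an hour, rested 10 min at room temperature, and then monitored kinetically at 480/540 nm for two minutes post-stimulus.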

[5] = target: Cytochrome P450 3A4 (Homo sapiens) (UniProt P08684); assay: Cytochrome P450 Family 3 Subfamily A Member 4 (CYP3A4) small molecule antagonists: luciferase reporter qHTS assay (AID 1671201); details: P450-Glo CYP3A4 enzyme, luciferin luminescence, 1 h; series mostly up to 115 µM; note: nearly all actives have a fitted effect of over 50% in size
In short: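 CYP3A4 activity was followed with a P450-Glo proluciferin substrate. Test compounds in DMSO were preincubated 10 min; NADPH regeneration then ran 1 h, and light output was read 20 min after detection reagent.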
Potency is the fitted concentration of half-maximal effect.

Chain of Cytochrome P450 2C19 (Homo sapiens) (P33261 whole entry, looked up): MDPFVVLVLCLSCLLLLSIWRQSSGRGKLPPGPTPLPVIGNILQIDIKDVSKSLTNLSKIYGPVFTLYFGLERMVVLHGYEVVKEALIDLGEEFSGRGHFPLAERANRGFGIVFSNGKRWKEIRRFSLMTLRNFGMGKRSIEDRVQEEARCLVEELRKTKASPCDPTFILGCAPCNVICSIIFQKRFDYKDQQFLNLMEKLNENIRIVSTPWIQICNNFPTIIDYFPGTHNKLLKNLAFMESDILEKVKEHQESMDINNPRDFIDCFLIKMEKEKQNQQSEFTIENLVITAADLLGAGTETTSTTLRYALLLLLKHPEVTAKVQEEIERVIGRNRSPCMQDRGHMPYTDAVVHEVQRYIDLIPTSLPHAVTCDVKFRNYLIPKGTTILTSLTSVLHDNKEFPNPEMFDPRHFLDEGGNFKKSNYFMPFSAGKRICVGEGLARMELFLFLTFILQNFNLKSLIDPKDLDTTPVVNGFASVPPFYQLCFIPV
Chain of Cytochrome P450 3A4 (Homo sapiens) (P08684 whole entry, looked up): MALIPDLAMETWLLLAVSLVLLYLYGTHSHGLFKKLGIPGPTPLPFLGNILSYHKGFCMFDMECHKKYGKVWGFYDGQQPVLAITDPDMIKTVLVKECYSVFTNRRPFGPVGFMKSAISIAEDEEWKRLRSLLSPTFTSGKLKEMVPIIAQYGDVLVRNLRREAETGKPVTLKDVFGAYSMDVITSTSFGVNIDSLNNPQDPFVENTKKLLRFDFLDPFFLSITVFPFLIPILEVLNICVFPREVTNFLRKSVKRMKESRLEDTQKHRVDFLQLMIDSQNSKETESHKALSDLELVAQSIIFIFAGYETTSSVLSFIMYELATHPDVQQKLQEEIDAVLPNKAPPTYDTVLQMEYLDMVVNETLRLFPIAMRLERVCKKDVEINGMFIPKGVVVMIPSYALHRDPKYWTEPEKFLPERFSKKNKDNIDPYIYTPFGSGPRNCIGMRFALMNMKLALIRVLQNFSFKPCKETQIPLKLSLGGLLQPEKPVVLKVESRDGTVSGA
Chain of Cytochrome P450 1A2 (Homo sapiens) (P05177 whole entry, looked up): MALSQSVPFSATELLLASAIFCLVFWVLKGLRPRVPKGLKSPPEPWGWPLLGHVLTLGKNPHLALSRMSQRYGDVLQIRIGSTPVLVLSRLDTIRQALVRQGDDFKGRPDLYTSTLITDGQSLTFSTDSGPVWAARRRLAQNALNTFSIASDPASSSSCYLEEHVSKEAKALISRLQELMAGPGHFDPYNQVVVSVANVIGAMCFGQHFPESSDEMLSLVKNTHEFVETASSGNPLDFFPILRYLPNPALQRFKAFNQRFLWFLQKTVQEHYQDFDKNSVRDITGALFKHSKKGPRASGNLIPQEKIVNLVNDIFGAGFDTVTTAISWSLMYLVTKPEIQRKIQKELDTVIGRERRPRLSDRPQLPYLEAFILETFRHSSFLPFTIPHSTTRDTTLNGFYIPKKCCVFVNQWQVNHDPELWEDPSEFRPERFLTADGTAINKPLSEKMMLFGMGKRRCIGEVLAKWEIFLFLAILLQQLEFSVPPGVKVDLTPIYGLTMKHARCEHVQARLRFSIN
Chain of Voltage-gated inwardly rectifying potassium channel KCNH2 (Homo sapiens) (Q12809 whole entry, looked up): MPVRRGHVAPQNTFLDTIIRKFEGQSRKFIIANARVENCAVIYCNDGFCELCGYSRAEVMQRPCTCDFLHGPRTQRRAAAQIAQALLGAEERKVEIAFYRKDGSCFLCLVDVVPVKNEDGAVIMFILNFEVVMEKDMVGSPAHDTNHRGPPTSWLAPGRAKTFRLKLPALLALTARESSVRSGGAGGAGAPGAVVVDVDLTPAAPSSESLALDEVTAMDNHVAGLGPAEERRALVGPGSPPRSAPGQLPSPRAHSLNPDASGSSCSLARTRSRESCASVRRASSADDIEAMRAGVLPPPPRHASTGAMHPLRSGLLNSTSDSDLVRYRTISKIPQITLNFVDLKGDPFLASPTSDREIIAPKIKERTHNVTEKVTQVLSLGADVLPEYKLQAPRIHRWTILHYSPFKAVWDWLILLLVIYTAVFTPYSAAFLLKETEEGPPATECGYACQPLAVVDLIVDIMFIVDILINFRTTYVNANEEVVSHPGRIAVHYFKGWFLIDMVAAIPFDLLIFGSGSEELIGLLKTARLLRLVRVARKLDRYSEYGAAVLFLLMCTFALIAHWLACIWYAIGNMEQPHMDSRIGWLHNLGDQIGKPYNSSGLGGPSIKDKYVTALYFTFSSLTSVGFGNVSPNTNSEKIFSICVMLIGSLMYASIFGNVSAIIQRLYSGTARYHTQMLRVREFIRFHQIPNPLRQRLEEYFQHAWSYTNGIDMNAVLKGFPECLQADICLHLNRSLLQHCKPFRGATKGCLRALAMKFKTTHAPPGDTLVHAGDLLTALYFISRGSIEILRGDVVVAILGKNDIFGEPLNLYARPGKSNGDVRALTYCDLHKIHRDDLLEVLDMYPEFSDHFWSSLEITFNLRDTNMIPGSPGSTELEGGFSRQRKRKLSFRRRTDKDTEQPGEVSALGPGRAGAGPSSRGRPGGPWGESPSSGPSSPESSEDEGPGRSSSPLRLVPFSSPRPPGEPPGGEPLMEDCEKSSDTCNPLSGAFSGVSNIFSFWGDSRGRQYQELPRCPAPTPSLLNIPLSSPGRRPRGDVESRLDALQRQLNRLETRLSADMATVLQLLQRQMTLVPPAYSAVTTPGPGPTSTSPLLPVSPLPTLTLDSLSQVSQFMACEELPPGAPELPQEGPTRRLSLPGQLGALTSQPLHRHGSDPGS
Chain of Cytochrome P450 2C9 (Homo sapiens) (P11712 whole entry, looked up): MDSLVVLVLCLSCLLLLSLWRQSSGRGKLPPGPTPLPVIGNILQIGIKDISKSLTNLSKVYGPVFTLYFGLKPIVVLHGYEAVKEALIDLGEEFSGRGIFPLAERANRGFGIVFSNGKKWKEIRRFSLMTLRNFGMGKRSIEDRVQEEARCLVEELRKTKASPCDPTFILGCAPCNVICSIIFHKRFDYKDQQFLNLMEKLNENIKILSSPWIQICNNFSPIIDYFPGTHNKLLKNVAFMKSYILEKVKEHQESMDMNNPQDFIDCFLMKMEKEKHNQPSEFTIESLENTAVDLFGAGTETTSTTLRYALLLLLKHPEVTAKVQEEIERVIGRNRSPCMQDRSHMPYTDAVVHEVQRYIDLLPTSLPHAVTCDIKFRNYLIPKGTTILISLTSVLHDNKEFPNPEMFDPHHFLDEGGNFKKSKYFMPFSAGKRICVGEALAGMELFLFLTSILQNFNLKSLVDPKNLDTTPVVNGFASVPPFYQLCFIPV

SMILES | Potency [1] | Potency [2] | Potency [3] | Potency [4] | Potency [5]
Nc1ccccc1O | 19.7 µM (active) | 27.9 µM (active) | 15.7 µM (active) | inactive | 31.3 µM (active)
CN(C)[C@@H]1C(=O)C(C(N)=O)=C(O)[C@@]2(O)C(=O)C3=C(O)c4c(O)cccc4C[C@H]3C[C@@H]12 | inactive | inactive | inactive | inactive | inactive
NNC(=O)c1cccc(C(=O)NN)c1 | inactive | 35.6 µM (active) | 10 µM (active) | inactive | 3.99 µM (active)
CCCCCCCCCCCCCCCS(=O)(=O)Oc1ccccc1 | 4.36 µM (active) | 1.23 µM (active) | inactive | inactive | inactive
COc1ccc(-c2ccc3cc(C(=O)O)ccc3c2)cc1C12CC3CC(CC(C3)C1)C2 | inactive | inactive | inactive | inactive | inactive
CCCCC(CC)COC(=O)c1ccccc1C(=O)O (stereo not given) | 40.6 µM (active) | 5.91 µM (active) | 54.2 µM (active) | inactive | inactive
NC(=O)NS(=O)(=O)c1ccc(N)cc1 | inactive | inactive | inactive | inactive | inactive
Oc1cc2ccccc2c2ccccc12 | 1.12 µM (active) | 5.03 µM (active) | 0.0502 µM (active) | inactive | 6.33 µM (active)
NNc1nc(-c2ccccc2)cs1 | 9.19 µM (active) | 9.19 µM (active) | 0.651 µM (active) | inactive | 5.8 µM (active)
O=CC=C(c1ccccc1)c1ccccc1 | 18 µM (active) | 20.2 µM (active) | 20.2 µM (active) | 39.2 µM (active) | inactive
CC[C@H]1O[C@]2(CC[C@@H]1C)C[C@@H]1C[C@@H](C/C=C(\C)C[C@@H](C)/C=C/C=C3\CO[C@@H]4[C@H](O)C(C)=C[C@@H](C(=O)O1)[C@]34O)O2 | 19.8 µM (active) | 12.5 µM (active) | inactive | inactive | 5.59 µM (active)
NNc1nc(-c2ccc(N)cc2)cs1 | 79.6 µM (active) | 31.7 µM (active) | 35.6 µM (active) | inactive | 14.2 µM (active)
CCCCCCCCCCn1cc[n+](CCCCCCCCCC)c1C | 35.6 µM (active) | 40 µM (active) | 71.1 µM (active) | 0.49 µM (active) | 31.8 µM (active)
COC(=O)c1cc(Cl)ccc1OC | inactive | inactive | 2.88 µM (active) | inactive | inactive
CCCC/C=C/CCCCO | inactive | 71 µM (active) | inactive | inactive | inactive
O=C1c2ccccc2Cc2ccccc21 | 9.01 µM (active) | 16 µM (active) | 0.452 µM (active) | inactive | 22.6 µM (active)
CC/C(=C(\c1ccc(O)cc1)c1ccc(OCCN(C)C)cc1)c1ccccc1 | 44.9 µM (active) | 71.2 µM (active) | inactive | – | 12.7 µM (active)
CC(C)(C)CC(C)(C)c1ccc(OCCOCC[N+](C)(C)Cc2ccccc2)cc1 | inactive | 79.6 µM (active) and inactive | inactive | – | inactive
O=S1(=O)CC(Cl)(Cl)C(Cl)(Cl)C1 | 35.6 µM (active) | 22.4 µM (active) | 22.4 µM (active) | inactive | 25.2 µM (active)
O=C1c2c(O)ccc(Nc3ccc(CCO)cc3)c2C(=O)c2c([N+](=O)[O-])ccc(O)c21 | 39.9 µM (active) | 10 µM (active) | 31.7 µM (active) | – | 31.7 µM (active)
Cc1[nH]nc2c1N=C(c1ccccc1Cl)c1cc([N+](=O)[O-])ccc1N2 | 17.8 µM (active) | 15.9 µM (active) | 63.3 µM (active) | 8.71 µM (active) | 3.99 µM (active)
Nc1ccc2c3c(cccc13)-c1ccccc1-2 | 18 µM (active) | 32.1 µM (active) | 0.128 µM (active) | inactive | 18 µM (active)
C=CC(=O)OCCn1c(=O)n(CCOC(=O)C=C)c(=O)n(CCOC(=O)C=C)c1=O | 2.83 µM (active) | 35.6 µM (active) | 39.9 µM (active) | inactive | 0.2 µM (active)
O=c1cccccc1O | inactive | inactive | inactive | inactive | inactive
CCCCCCCCCCCCc1ccc(O)cc1 | 1.59 µM (active) | 6.33 µM (active) | 22.4 µM (active) | – | 35.6 µM (active)
O=C(Nc1ccc(Oc2ccc(Cl)cc2)c(Cl)c1)c1cc(I)cc(I)c1O | inactive | 38.9 µM (active) | inactive | inactive | inactive
O=C(OCC(COC(=O)c1ccccc1)(COC(=O)c1ccccc1)COC(=O)c1ccccc1)c1ccccc1 | 3.55 µM (active) | 5.63 µM (active) | inactive | inactive | inactive
CCOc1ccc2nc3cc(N)ccc3c(N)c2c1 | inactive | inactive | 0.871 µM (active) | inactive | inactive
CCCCCCCC/C=C\CCCCCCCCOCCO | 46.3 µM (active) | 29.2 µM (active) | inactive | – | 11.6 µM (active)
